Data reported in ChEMBL document CHEMBL3988442, “University of Dundee, Small-Polar-MMV Screening Library” (2021).
Where “and” joins values, the source holds several entries; their conditions need not be identical. Identical values can stand only once. For part of these data: Potency and affinity values are given separately.

Legend:
Set-up in all cases: scale not given: direction of the effect not stated beside the values
[1] = molecular target: Protein translocase subunit SecA (Escherichia coli (strain K12)) (UniProt P10408); assay: Assay to Identify E. coli SecA ATPase Inhibitors; type: functional; settings: 30 µM
Chain of Protein translocase subunit SecA (Escherichia coli (strain K12)) (P10408 whole entry): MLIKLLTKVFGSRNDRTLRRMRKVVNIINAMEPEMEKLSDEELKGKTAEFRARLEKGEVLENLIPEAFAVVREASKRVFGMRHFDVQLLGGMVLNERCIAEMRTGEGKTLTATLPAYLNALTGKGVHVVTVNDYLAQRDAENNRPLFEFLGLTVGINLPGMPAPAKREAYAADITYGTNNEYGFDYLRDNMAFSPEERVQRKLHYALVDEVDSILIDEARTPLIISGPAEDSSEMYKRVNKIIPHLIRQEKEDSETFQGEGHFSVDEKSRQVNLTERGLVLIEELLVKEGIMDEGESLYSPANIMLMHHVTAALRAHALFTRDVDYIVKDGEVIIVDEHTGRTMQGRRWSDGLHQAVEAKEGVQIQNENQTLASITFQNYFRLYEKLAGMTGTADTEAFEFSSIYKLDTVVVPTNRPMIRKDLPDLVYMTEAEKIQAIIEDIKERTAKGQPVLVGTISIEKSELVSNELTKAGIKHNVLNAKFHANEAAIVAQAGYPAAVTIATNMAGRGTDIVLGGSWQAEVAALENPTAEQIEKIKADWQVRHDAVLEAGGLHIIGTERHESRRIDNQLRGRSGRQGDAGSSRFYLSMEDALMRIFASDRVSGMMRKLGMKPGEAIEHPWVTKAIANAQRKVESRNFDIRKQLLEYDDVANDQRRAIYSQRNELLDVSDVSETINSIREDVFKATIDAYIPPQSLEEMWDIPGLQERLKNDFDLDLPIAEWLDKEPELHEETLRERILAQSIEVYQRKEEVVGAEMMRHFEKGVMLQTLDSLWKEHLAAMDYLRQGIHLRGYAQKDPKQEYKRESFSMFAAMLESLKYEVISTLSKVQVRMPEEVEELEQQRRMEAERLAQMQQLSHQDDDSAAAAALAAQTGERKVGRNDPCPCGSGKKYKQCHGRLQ

[2] = molecular target: T1, Ubiquitin-activating enzyme e1, putative (Leishmania donovani (strain BPK282A1)) (UniProt E9BSI1); assay: Leishmania donovani Ubiquitin Activating Enzyme (LdE1); type: functional; settings: 30 µM
T1 sequence (whole entry): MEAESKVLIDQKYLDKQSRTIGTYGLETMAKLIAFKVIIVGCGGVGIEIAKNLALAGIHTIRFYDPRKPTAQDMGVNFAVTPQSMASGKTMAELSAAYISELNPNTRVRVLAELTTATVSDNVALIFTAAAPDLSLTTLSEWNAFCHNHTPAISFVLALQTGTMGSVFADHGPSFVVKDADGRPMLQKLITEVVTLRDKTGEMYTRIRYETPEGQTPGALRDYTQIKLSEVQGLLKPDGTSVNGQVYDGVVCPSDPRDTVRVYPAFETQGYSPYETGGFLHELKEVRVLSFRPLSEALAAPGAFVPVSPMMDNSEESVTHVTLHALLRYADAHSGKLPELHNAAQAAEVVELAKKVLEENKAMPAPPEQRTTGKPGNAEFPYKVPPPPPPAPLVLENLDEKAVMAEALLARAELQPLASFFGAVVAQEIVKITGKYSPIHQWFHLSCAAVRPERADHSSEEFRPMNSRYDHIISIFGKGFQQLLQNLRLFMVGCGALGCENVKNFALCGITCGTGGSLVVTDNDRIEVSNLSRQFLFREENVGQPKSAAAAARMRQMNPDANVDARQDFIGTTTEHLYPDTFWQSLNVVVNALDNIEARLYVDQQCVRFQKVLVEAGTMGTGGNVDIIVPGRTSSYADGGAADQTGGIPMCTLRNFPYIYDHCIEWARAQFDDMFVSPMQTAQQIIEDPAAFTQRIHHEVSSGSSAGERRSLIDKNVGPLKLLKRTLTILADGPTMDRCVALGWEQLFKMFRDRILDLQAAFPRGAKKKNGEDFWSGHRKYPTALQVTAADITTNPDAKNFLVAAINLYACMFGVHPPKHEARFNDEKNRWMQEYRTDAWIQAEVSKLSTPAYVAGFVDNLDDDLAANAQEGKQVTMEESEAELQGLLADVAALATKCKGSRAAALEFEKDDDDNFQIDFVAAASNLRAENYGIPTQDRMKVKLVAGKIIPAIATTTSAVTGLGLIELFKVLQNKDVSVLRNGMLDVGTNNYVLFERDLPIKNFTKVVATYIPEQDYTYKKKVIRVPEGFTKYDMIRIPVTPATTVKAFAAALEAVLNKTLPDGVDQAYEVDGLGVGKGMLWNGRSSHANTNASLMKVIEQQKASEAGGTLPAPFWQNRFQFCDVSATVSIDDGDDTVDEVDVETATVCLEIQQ

[3] = molecular target: AMP-activated protein kinase, AMPK (Homo sapiens) (UniProt P54646+O43741+P54619+Q9UGJ0+Q9Y478+Q13131+Q9UGI9); assay: AMP-dependent Kinase enzyme assay. An in vitro enzyme assay that detects ADP turnover that is directly proportional to AMPK activity. This uses naive AMPK that is activated during the assay with MK-8722; type: functional; settings: 30 µM
[4] = molecular target: Sialic acid-binding Ig-like lectin 9 (Homo sapiens) (UniProt Q9Y336); assay: Hs-Siglec9 ALPHAscreen SOP 20170721; settings: 10 µM
Chain of Sialic acid-binding Ig-like lectin 9 (Homo sapiens) (Q9Y336 whole entry): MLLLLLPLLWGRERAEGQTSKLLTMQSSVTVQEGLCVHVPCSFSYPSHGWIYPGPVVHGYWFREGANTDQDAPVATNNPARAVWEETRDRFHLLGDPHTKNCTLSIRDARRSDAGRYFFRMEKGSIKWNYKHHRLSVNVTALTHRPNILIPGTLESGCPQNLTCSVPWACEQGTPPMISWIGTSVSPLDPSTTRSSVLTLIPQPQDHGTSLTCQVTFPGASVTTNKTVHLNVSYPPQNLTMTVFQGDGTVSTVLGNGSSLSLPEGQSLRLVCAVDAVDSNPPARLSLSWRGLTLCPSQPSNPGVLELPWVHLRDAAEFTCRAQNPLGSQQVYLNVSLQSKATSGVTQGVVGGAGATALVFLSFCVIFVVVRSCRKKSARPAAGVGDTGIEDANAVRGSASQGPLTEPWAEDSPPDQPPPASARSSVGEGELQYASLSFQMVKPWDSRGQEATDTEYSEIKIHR

Trypanosoma cruzi = assay: Trypanosoma cruzi phosphomannomutase and mannose-1-phosphate guanylyltransferase assay; type: functional; settings: 10 µM
[5] = molecular target: T2, Arginase-2, mitochondrial (Homo sapiens) (UniProt P78540); assay: in vitro enzyme assay to detect the production of urea directly proportional to the activity of Arginase II; type: functional; settings: 33.3 µM; further: in the data most compounds retested in dose-response had high values
T2 sequence (whole entry): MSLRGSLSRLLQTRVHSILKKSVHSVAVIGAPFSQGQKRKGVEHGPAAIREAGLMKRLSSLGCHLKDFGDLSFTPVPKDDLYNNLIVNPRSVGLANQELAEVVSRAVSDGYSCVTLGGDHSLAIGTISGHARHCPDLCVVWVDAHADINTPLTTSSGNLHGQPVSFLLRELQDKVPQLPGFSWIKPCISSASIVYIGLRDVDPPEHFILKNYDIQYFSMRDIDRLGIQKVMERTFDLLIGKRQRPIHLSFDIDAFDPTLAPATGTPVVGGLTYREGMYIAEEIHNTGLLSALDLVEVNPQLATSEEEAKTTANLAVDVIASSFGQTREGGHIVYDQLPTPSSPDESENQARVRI

[6] = molecular target: T3, Proteasome subunit beta (Trypanosoma cruzi) (UniProt O96673); assay: Trypanosoma cruzi proteasome chymotrypsin-like activity (TcProtChymo) assay.; further: in the data most compounds retested in dose-response had high values; type: functional; settings: 9.37 µM
T3 sequence (whole entry): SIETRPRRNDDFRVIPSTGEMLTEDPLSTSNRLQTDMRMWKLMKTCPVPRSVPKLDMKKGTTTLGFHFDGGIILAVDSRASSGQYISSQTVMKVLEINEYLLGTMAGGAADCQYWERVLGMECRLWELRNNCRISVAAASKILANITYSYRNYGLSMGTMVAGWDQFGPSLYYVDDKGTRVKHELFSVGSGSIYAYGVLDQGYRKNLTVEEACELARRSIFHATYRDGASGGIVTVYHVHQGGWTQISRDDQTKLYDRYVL

N/A = assay: Trypanosoma cruzi proteasome luciferase counter-screen; type: functional; settings: 9.37 µM
Homo sapiens = species on record: Homo sapiens; assay: To identify inhibition of the IFN signalling (Jak-Stat) pathway via expression of an eGFP reporter gene under the control of an IFN-stimulated response element (ISRE) containing MxA promoter.; type: functional; settings: 30 µM
[7] = molecular target: T4, Tyrosyl-tRNA synthetase, putative (Trypanosoma cruzi (strain CL Brener)) (UniProt Q4DSP6); assay: Trypanosoma cruzi tyrosyl tRNA synthetase (TcYRS) _High Tyrosine SOP; type: functional; settings: 30 µM; further: in the data most compounds retested in dose-response had high values
T4 sequence (whole entry): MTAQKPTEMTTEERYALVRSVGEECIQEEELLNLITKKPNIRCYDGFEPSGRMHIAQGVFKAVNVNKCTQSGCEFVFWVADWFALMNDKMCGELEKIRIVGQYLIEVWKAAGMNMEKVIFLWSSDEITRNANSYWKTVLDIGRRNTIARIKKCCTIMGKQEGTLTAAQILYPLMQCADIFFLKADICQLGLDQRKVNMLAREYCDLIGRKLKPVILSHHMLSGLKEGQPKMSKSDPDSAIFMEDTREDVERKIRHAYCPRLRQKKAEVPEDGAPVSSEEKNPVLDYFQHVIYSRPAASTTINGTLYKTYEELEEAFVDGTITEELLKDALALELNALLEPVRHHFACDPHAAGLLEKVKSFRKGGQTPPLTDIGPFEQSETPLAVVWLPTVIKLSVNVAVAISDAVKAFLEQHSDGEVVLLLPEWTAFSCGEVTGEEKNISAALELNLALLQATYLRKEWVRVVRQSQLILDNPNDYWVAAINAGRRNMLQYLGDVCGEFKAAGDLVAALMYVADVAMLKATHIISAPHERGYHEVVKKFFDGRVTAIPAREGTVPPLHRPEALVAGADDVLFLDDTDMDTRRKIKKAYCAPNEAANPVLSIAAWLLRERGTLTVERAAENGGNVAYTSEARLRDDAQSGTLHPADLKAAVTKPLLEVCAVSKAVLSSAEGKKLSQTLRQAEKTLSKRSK

[8] = molecular target: T4, Tyrosyl-tRNA synthetase, putative (Trypanosoma cruzi (strain CL Brener)); assay: Trypanosoma cruzi tyrosyl tRNA synthetase (TcYRS) SOP; type: functional; settings: 30 µM
[9] = molecular target: Chromo domain-containing protein 1 (Saccharomyces cerevisiae (strain ATCC 204508 / S288c) (Baker's yeast)) (UniProt P32657); assay: ScCHD-1 Enzyme Inhibition Assay; type: functional; settings: 30 µM; further: in the data most compounds retested in dose-response had high values
Chain of Chromo domain-containing protein 1 (Saccharomyces cerevisiae (strain ATCC 204508 / S288c) (Baker's yeast)) (P32657 whole entry, the tested form may be a part): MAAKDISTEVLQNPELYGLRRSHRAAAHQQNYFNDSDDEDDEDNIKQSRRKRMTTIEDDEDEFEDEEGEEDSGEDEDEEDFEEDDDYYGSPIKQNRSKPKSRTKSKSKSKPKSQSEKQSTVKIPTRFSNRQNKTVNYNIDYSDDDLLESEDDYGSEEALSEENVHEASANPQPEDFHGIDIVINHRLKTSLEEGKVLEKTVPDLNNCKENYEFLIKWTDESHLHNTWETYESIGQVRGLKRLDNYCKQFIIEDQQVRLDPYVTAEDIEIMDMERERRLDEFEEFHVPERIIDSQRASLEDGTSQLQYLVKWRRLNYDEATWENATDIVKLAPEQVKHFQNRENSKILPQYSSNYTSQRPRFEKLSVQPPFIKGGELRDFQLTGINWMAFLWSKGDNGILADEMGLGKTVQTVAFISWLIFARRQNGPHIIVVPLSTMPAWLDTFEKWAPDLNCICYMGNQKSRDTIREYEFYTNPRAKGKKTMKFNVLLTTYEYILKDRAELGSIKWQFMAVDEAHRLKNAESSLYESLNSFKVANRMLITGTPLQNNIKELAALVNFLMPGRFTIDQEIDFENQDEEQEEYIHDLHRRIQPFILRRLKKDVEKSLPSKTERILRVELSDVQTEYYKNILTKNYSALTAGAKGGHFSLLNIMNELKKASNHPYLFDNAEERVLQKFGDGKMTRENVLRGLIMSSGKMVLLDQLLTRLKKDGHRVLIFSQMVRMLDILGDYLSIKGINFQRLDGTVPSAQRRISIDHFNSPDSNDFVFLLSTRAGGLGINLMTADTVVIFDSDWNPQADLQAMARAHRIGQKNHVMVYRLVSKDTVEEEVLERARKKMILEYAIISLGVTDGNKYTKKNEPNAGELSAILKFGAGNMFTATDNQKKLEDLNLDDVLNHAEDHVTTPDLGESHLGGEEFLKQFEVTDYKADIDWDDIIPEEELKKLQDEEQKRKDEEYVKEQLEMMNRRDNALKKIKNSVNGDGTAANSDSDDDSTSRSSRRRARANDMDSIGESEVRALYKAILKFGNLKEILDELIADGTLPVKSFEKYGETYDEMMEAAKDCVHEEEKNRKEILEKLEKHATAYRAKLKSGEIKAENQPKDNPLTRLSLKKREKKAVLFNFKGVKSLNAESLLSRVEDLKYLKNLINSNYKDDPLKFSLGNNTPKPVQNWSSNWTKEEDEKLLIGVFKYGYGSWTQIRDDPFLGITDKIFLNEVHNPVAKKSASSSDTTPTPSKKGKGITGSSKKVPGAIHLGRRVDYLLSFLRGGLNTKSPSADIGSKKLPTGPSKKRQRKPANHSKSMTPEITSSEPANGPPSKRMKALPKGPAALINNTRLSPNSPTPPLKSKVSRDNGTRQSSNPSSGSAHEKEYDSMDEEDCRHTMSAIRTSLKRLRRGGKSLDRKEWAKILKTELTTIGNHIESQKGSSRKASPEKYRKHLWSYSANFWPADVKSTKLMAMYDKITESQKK

For Cc1ccc(-c2cc(C(=O)NC(C)C(=O)N3CCCCC3)on2)cc1 (stereo unspecified), the Percent Effect [1] was -6.75%, the Percent Effect [2] was 13.2% and the Percent Effect [3] was 6.88%. For the same compound, the Percent Effect [4] was 1.96%, the Percent Effect (Trypanosoma cruzi) was 4.19% and the Percent Effect [5] was 5.92%. For the same compound, the Percent Effect [6] was 34.9% and 32.7% and 30.8%, the Percent Effect (N/A) was 29.4% and the Percent Effect (Homo sapiens) was 10.4%. It also gave a Percent Effect [7] of 2.13%, a Percent Effect [8] of 10.4% and a Percent Effect [9] of -6.32%.
With Cc1cnn(CC2CCCN2CC(=O)N(C)Cc2ccc(C)o2)c1 (stereo unspecified) the Percent Effect [1] was -0.338%, the Percent Effect [2] was 0% and the Percent Effect [3] was -4.82%. For the same compound, the Percent Effect [4] was 2.25%, the Percent Effect (Trypanosoma cruzi) was 5.21% and the Percent Effect [5] was 0.476%. For the same compound, the Percent Effect [6] was 34.4% and 30.7% and 30.2%, the Percent Effect (N/A) was 12.9% and 15.3% and the Percent Effect (Homo sapiens) was -9.55%. The Percent Effect [7] was 5.82%, the Percent Effect [8] was 7.32% and the Percent Effect [9] was -2.6%.
Compound CCCC(NC(=O)c1cc(C)n(C2CC2)c1C)c1nnn[nH]1 (stereo unspecified) has a Percent Effect [1] of -6.85%, a Percent Effect [2] of 8% and a Percent Effect [3] of -2.47%. For the same compound, the Percent Effect [4] was 18.2%, the Percent Effect (Trypanosoma cruzi) was 6.13% and the Percent Effect [5] was 11.5%. For the same compound, the Percent Effect [6] was 41.1% and 40.1% and 33.4%, the Percent Effect (N/A) was 13.1% and 10.6% and the Percent Effect (Homo sapiens) was 14.1%. For the same compound, the Percent Effect [7] was 8.2%, the Percent Effect [8] was 11.1% and the Percent Effect [9] was -4.79%.
Work on Cn1cccc1C(=O)N1CCC2(CC1)CN(c1cncnc1)C(=O)CO2 yielded a Percent Effect [1] of -7.32%, a Percent Effect [2] of -189% and a Percent Effect [3] of -15.1%. For the same compound, the Percent Effect [4] was -0.563%, the Percent Effect (Trypanosoma cruzi) was -6.69% and the Percent Effect [5] was -1.17%. The Percent Effect [6] was 51% and 53.6% and 55.8%, the Percent Effect (N/A) was 4.36% and 0.727% and the Percent Effect (Homo sapiens) was 18.6%. The Percent Effect [7] was -69.2%, the Percent Effect [8] was -150% and the Percent Effect [9] was -4.5%.
Work on Cc1noc(NC(=O)c2ccc(OC(F)(F)F)cc2)n1 yielded a Percent Effect [1] of -1.74%, a Percent Effect [2] of 18.4% and a Percent Effect [3] of -0.843%. The Percent Effect [4] was 1.75%, the Percent Effect (Trypanosoma cruzi) was 2.52% and the Percent Effect [5] was -4.68%. For the same compound, the Percent Effect [6] was 75.9% and 76.1% and 72%, the Percent Effect (N/A) was 32.7% and 35.8% and the Percent Effect (Homo sapiens) was 75.7%. For the same compound, the Percent Effect [7] was 15.3%, the Percent Effect [8] was 28.4% and the Percent Effect [9] was -3.4%.
O=C(c1cn(-c2ccccc2Cl)nn1)N1CCCSCC1 showed a Percent Effect [1] of -4.85%, a Percent Effect [2] of 16.2% and a Percent Effect [3] of -2.86%. It also gave a Percent Effect [4] of 38.1%, a Percent Effect (Trypanosoma cruzi) of 5.57% and a Percent Effect [5] of 3.72%. For the same compound, the Percent Effect [6] was 49.8% and 55.2% and 47.1%, the Percent Effect (N/A) was 26.3% and 26% and the Percent Effect (Homo sapiens) was 0.244%. For the same compound, the Percent Effect [7] was 2.15%, the Percent Effect [8] was 16.1% and the Percent Effect [9] was -4.55%.
For Cc1cccc(NC(=O)c2sccc2C)n1, the Percent Effect [1] was -3.25%, the Percent Effect [2] was 23.7% and the Percent Effect [3] was -0.39%. The Percent Effect [4] was -12.7%, the Percent Effect (Trypanosoma cruzi) was 3.99% and the Percent Effect [5] was -16.6%. The Percent Effect [6] was 91.2% and 92.2% and 77.2%, the Percent Effect (N/A) was 69.5% and 70.4% and the Percent Effect (Homo sapiens) was 16.1%. For the same compound, the Percent Effect [7] was 1.06%, the Percent Effect [8] was 13% and the Percent Effect [9] was -7.3%.
In the case of Cc1ccc(NCc2cncc3c2CCN(C(=O)C2CC=CC2)C3)nn1, the Percent Effect [1] is reported as -0.965%, the Percent Effect [2] is reported as 5.33% and the Percent Effect [3] is reported as -0.665%. For the same compound, the Percent Effect [4] was 8.87%, the Percent Effect (Trypanosoma cruzi) was 1.74% and the Percent Effect [5] was -24.9%. The Percent Effect [6] was 30.2% and 30.4% and 33.3%, the Percent Effect (N/A) was 16.9% and 15.1% and the Percent Effect (Homo sapiens) was -6.99%. The Percent Effect [7] was 13.5%, the Percent Effect [8] was 32.5% and the Percent Effect [9] was -6.63%.
